The values that follow come from PubChem BioAssay (NCI).

SMILES strings stand for the structures. The panel holds about 83,000 compounds, 20% with a hit somewhere; the sample as a whole holds those more often.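 Single-dose data. Exposure time 48 hours. Values below 10 considered active.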 Calls of active or inactive are those of the source.

For this test, the system named is HCT-116 colon. As to the kind of experiment: NCI-60 one-dose screen, 48 h (100 = growth as untreated, 0 = no growth, -100 = all killed). Conditions: 10 µM unless noted.
For the compound `COc1c(F)ccc(C(=O)Nc2ccc3nc(NC(=O)C4CCCN(S(=O)(=O)C5CC5)C4)sc3c2)c1F` (stereo not drawn), the growth was 32.2% (inactive).

Turning to `CCOC(=O)C1=C(N)N(c2ccccc2)C2=C(C(=O)CC(C)(C)C2)C1c1ccc(N2CCOCC2)cc1` (stereo not drawn), the growth was 99.1% (inactive).

On to `OCC1(CCCc2ccccc2)CCCN(c2nccc3ccccc23)C1` (stereo not drawn), for which the growth was 14.8% (inactive).

In the case of `COc1ccc(/C=N/NC(=O)Cn2nc(Cc3ccc(OC)cc3)c3onc(C)c3c2=O)cc1`, the growth was 32.3% (inactive).

`O=[N+]([O-])c1ccc(/C=C/c2nc3ccccc3n3c(=S)[nH]nc23)cc1`: the growth was 70.6% (inactive).

As for `COC(=O)/C=C/c1cccc2c1C(=O)NC(C)(c1cc3ccccc3oc1=O)N2` (stereo not drawn), the growth was 44.6% (inactive).

Regarding `CCN(CC)c1ccc(/C=N/Nc2nc(-c3ccc(Br)cc3)cs2)c(O)c1`, the growth was 18.3% (inactive).

Take `O=C(c1ccccc1)C(c1c[nH]c2ccccc12)c1c[nH]c2ccccc12`: the growth is 20.2% (inactive).

Turning to `CC1(C)CC[C@]2(C(=O)Nc3ccc(Br)cc3)CC[C@]3(C)C(=CCC4[C@@]5(C)C[C@@H](O)[C@H](O)[C@@](C)(CO)C5CC[C@]43C)C2C1` (stereo partly drawn), the growth is -15.8% (active).

For the compound `CC(/C=C1\SC(=S)N(CCCC(=O)NC(CC(C)C)C(=O)O)C1=O)=C\c1ccccc1` (stereo not drawn), the growth was 71% (inactive).

On to `Cn1cc(-c2cc(N)n3nc(-c4cn(C)c5ccccc45)cc3n2)c2cc(Br)ccc21`, for which the growth was -92.9% (active).

`Cc1ccc(NCC(=O)Cn2cc(COc3ccc(C=Nc4cnc5ccccc5c4)cc3)nn2)cc1`: the growth was 110% (inactive).

In the case of `Cc1ccc([C@H]2C(C(=O)c3ccc(Cl)cc3)C3(N[C@@H]2c2ccccc2)C(=O)Nc2ccc(Cl)cc23)cc1` (stereo partly drawn), the growth was 23.7% (inactive).

On to `Cc1cc2nc3c4ccccc4n(CCNCCN(C)C)c3nc2cc1C`, for which the growth is -57.8% (active).

In the case of `Cc1ccccc1[C@H]1C(C(=O)c2ccc(Cl)cc2)C2(N[C@@H]1c1ccccc1)C(=O)Nc1ccc(Br)cc12` (stereo partly drawn), the growth was -71.6% (active).

With `CC(C)c1sc(NC(=O)c2cc(NC(=O)c3cc(NC(=O)c4cscn4)cn3C)cn2C)nc1C(=O)NCCCN(C)C`, the growth was -79.5% (active).

Regarding `CC(=O)OC[C@@]1(C)C2CC[C@]3(C)C(CC=C4C5CC(C)(C)CC[C@]5(C(=O)Nc5ccc(C)cc5)CC[C@]43C)[C@@]2(C)C[C@@H](OC(C)=O)[C@@H]1OC(C)=O` (stereo partly drawn), the growth was 24.7% (inactive).

In the case of `O=C1CC(Sc2n[nH]c(-c3ccncc3)n2)C(=O)N1c1ccc(Br)cc1` (stereo not drawn), the growth was 105% (inactive).

On to `COc1cc2c3c(n(CCCN4CCC[C@@H]4CO)c(=O)c2cc1OC)-c1cc2c(cc1C3=O)OCO2`, for which the growth is -59.1% (active).

On to `C=C1CCC2C3(C)COC(c4ccc(F)cc4)OC3CCC2(C)C1C/C=C1/C(=O)OCC1O` (stereo not drawn), for which the growth is -74.2% (active).

For the compound `Cc1sc(C(NC(=O)OCCn2c([N+](=O)[O-])cnc2C)C(F)(F)Cl)nc1-c1ccc(OC(F)(F)F)cc1` (stereo not drawn), the growth is -80.3% (active).

Consider `CC1[C@H]2[C@H](C[C@H]3[C@@H]4CC=C5c6sc(Nc7ccccc7F)nc6CC[C@]5(C)[C@H]4CC[C@@]32C)O[C@]12CC[C@@H](C)CO2` (stereo partly drawn), for which the growth is -94.3% (active).

With `O=C(c1ccccc1)c1ccc2nc(-c3cccc(Cl)c3)[nH]c2c1`, the growth was 103% (inactive).

On to `OCNc1ccc(-n2cnc3cc(-c4ccc(O)cc4)ccc32)cc1C(F)(F)F`, for which the growth is 22.6% (inactive).

In the case of `CCOC(=O)C(N=Nc1ccc(S(=O)(=O)N=C(N)N)cc1)C(C)=O` (stereo not drawn), the growth was 109% (inactive).

For the compound `CCOC(=O)/C=C/c1cccc2c1C(=O)NC(C)(c1cc3cc(Cl)ccc3oc1=O)N2` (stereo not drawn), the growth is 17.6% (inactive).

As to `C#CCOc1cc(N(CC)CC)ccc1C(C(=O)NC(C)(C)C)N(C(=O)C1CCc2cc(F)ccc2O1)c1ccc(Br)cc1` (stereo not drawn), the growth was 35.6% (inactive).

Consider `CCCCCCCCc1ccc(C(=O)Nc2ccc(C)cc2C(=O)O)cc1C`, for which the growth is 84% (inactive).

In the case of `C#CCOc1cc(N(CC)CC)ccc1C(C(=O)NC(C)(C)C)N(C(=O)C1CCc2cc(F)ccc2O1)c1ccc(F)c(Cl)c1` (stereo not drawn), the growth is 38.2% (inactive).

In the case of `CCOC(=O)C1=C(N)N(c2ccccc2)C2=C(C(=O)CC(C)(C)C2)C1c1ccc([N+](=O)[O-])cc1` (stereo not drawn), the growth was 83.8% (inactive).

With `C=C1CC[C@@H]2[C@]3(C)COC(c4ccccc4)O[C@@H]3CC[C@@]2(C)[C@@H]1C/C=C1/C(=O)OCC1OC(C)=O` (stereo partly drawn), the growth is -94.7% (active).

On to `C#C[C@]1(O)CC[C@H]2[C@@H]3CC=C4c5sc(-c6ccc([N+](=O)[O-])cc6)nc5CC[C@]4(C)[C@H]3CC[C@@]21C`, for which the growth is 0.46% (active).

On to `CN1CCN(/C(=N\c2sc(-c3ccccc3)nc2-c2ccccc2)c2ccccc2)CC1`, for which the growth was 54.4% (inactive).

Consider `N=C1N=C(SCc2nc3ccccc3[nH]2)NC(=O)/C1=C/c1ccc(Cl)cc1`, for which the growth is 105% (inactive).

For the compound `C/C(=N\N=C1/C(=O)Nc2ccc(Cl)cc21)c1ccc2c(c1)Nc1ccccc1S2`, the growth is -43% (active).

`Cc1cccc(NC(=O)CN2CCN(c3ncnc4c3cnn4-c3ccccc3)CC2)c1`: the growth was 58.6% (inactive).

Turning to `CN(C)CCOc1ccc(C(=O)C2[C@H](c3ccc(Cl)cc3)[C@@H](c3ccccc3)NC23C(=O)Nc2ccccc23)cc1` (stereo partly drawn), the growth is 22% (inactive).

As for `COc1ccc2[nH]cc(-c3nnc(N)nc3-c3cn(C)c4ncc(Br)cc34)c2c1`, the growth is 79.6% (inactive).
